# FBPA Giardia inh: Giardia lamblia aldolase inhibition; actives 0.71% (n = 290,000); purified Giardia FBPA; Potency, µM (titrated, usually from 59.6 µM), most hits filed as inhibitors; A8B2U2; note: nearly all actives have a fitted effect of over 55% in size
#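 40 nM FBPA preincubated 10 min at RT with compound (up to 57.5 uM final), then substrate plus GAPDH/TPI/NAD/arsenate coupling and diaphorase/resazurin added. Fluorescence read after 20 min at RT, 525/598 nm.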
# AmpC inh no detg: AmpC beta-lactamase inhibition without detergent; AmpC nitrocefin hydrolysis, absorbance 480 nm, 0.0001% Triton; Potency, µM (doses to about 57.1 µM), usual class: inhibitors; actives 0.52% (n = 330,000); AID 485341; note: nearly all actives have a fitted effect of over 20% in size
# Target sequence (P00811 whole entry, looked up): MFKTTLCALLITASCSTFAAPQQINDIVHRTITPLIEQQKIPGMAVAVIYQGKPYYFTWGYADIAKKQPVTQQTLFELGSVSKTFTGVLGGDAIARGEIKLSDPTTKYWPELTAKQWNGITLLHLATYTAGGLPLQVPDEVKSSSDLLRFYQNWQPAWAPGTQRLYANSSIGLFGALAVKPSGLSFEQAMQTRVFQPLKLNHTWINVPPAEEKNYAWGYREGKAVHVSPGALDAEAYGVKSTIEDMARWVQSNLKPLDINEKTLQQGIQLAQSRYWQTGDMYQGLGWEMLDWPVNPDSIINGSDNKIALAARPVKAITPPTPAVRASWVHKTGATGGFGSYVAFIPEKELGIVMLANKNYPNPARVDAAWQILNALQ
#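 AmpC (5.3 nM in the dispensed reagent) in 20 mM phosphate pH 7.0 with 0.01% (detergent screen) or 0.0001% Triton X-100 was preincubated with compounds for 15 min at room temperature. Nitrocefin was then added from an 800 uM solution, and hydrolysis was followed at 480 nm.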
# AmpC inh detg: AmpC beta-lactamase inhibition with detergent present | P00811 | AmpC hydrolysis of nitrocefin, absorbance 480 nm, 0.01% Triton | Potency, µM (top dose mostly 114 µM), hits mostly inhibitors | actives 0.041% (n = 370,000) | AID 485294; note: nearly all actives have a fitted effect of over 25% in size
#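 20 mM phosphate pH 7.0 + 0.01% (detergent screen) or 0.0001% Triton X-100; 5.3 nM AmpC reagent; cpd preinc 15 min RT; nitrocefin (800 uM stock) to start; A480 q20 s × 4 min; Activity was normalised to no-enzyme and no-compound control wells.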
# Sm TGR block: blocks Schistosoma mansoni thioredoxin glutathione reductase; purified TGR, DTNB reduction, TNB absorbance 405 nm; Potency, µM (series often up to 114 µM), hits mostly inhibitors; actives 3% (n = 360,000); note: nearly all actives have a fitted effect of over 60% in size
#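 Kinetic colorimetric format: TGR-catalysed, NADPH-driven DTNB reduction monitored via TNB absorbance. Enzyme dispensed at 20 nM; compound exposure 15 min at room temperature before reaction start.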
# A number is an active result; . = inactive; ? = inconclusive; / = no result given; ! = not active in a repeat; [ ] = remark or other dose. Compounds with a hit are over-represented: about 3.6% of the library has one in this group of screens. Calls come from the whole dose curve; as a rule, active = well fitted curve in the direction sought with a large enough effect; inconclusive = small, poorly fitted or top-dose-only effect, or another doubt; inactive = no such curve, though single readings can be large; an effect the other way counts as inactive or inconclusive.
SMILES,FBPA Giardia inh,AmpC inh no detg,AmpC inh detg,Sm TGR block
O=C(O)c1ccc(Cl)c(S(=O)(=O)NCc2ccco2)c1,.,.,?,?
CCOC(=O)Cc1csc(NC(=O)Nc2cccc(Cl)c2)n1,.,20µM,.,.
CC(C)N1C(=S)N(Cc2ccco2)C(=O)C1CC(=O)Nc1ccccc1 (stereo unspecified),.,.,.,39.8µM
O=C(CCNS(=O)(=O)c1ccc2c(c1)CCN2C(=O)C1CC1)N1CCN(c2cccc(C(F)(F)F)c2)CC1,/,/,.,.
O=C(COC(=O)/C=C/c1ccc(Br)o1)Nc1ccccc1F,.,.,.,79µM
COc1ccccc1OCCCn1cc(C#N)c2ccccc21,20µM,.,.,.
CC(C)CC(N)C(=O)OCc1ccc([N+](=O)[O-])cc1 (stereo unspecified),.,.,.,.
COc1ccc(C)cc1NC(=O)NC1CCCCCCC1,/,22.4µM,.,.
Cc1cccc(C(CC(=O)N2CCCCC2)c2ccccc2)c1O (stereo unspecified),.,.,.,28µM
N#CC1=C(N)Oc2cc(O)ccc2C1c1cccs1 (stereo unspecified),.,.,.,.
COc1cc(O)c2c(=O)c(-c3ccc(O[C@@H]4O[C@H](CO)[C@@H](O)[C@H](O)[C@H]4O)cc3)coc2c1,.,.,.,?
CCOc1cccc(-c2nc3ccccc3c(=O)o2)c1,/,/,.,.
CC(C)c1nnc(NC(=O)c2nc(S(=O)(=O)Cc3ccccc3)ncc2Cl)s1,/,.,?,40µM
CCOc1ccc(S(=O)(=O)NCC(c2cccs2)S(=O)(=O)c2ccc(C)cc2)cc1 (stereo unspecified),/,/,.,0.32µM
CC1=C(C)/C(=N\OS(=O)(=O)c2ccccc2)C=CC1=O,4.5µM,.,.,2.5µM
COc1ccc(S(=O)(=O)N2CCC(C(=O)N(C)Cc3ccc(C)o3)CC2)cc1OC,/,.,.,40µM
CN(Cc1cnccn1)Cc1c(C(=O)N2CCc3ccccc3C2)nc2ccc(Cl)cn12,.,.,.,.
CC(N)C(O)c1ccc(O)c(O)c1 (stereo unspecified),.,/,/,/
O=C(Nc1ccc2oc(-c3cccnc3)nc2c1)c1ccc(-c2cccc(OC(F)(F)F)c2)o1,/,/,.,10µM
COc1ccc(-c2[nH]c(-c3cccc(OC)c3)nc2SCC(=O)NCc2ccco2)cc1,.,10µM,.,.
CC(C)(C)c1ccc(C[C@H](C(=O)O)N2C(=O)c3ccc(C(=O)O)cc3C2=O)cc1,?,.,?,.
Cc1cccc(NC(=O)CCC2CCN(C(=O)C3CC=CCC3)CC2)c1 (stereo unspecified),/,.,.,.
CC(C)CN(C)Cc1c(C(=O)N2CCc3ccccc3C2)nc2ccc(Cl)cn12,.,.,.,.
CCCC(c1nnnn1CS(=O)(=O)c1ccc(C)cc1)N1CCN(c2ccccc2)CC1 (stereo unspecified),.,.,.,.
Cc1nc(=S)n(-c2ccccc2)[nH]1,.,.,.,.
SMILES,FBPA Giardia inh,AmpC inh no detg,AmpC inh detg,Sm TGR block
CCC(=O)Nc1c2c(nn1-c1ccccc1)CSC2,.,.,?,50µM
COc1cc(/C=C(/C#N)c2nc3ccccc3c(=O)[nH]2)ccc1O,.,28.2µM,.,.
CC(C)Cc1cc(-c2ccco2)c(C#N)c(N)n1,.,.,.,35.5µM
COc1cc(C2OC(=O)c3c2ccc(OC)c3OC)ccc1O (stereo unspecified),/,.,.,28.2µM
COc1ccc(-c2ccc(C#N)c(SCC(=O)NCc3ccco3)n2)cc1OC,.,.,.,31.6µM
COc1ccc2[nH]cc(CCNc3ncncc3-c3ccc4c(c3)OCO4)c2c1,.,/,/,/
CC(NC(=O)c1ccc(CS(=O)(=O)Cc2ccccc2F)o1)c1ccc2c(c1)OCCO2 (stereo unspecified),.,.,.,35.5µM
CCN(C(=O)c1cc(S(=O)(=O)N2CCc3ccccc32)cn1C)c1ccccc1,.,.,.,.
COc1ccc2ccc(O)c(CN3CCN(S(=O)(=O)c4cc([N+](=O)[O-])ccc4C)CC3)c2c1,/,.,.,1.6µM
O=C(CCSCCc1ccccn1)Nc1ccccc1C(F)(F)F,/,/,.,.
Cc1cc(NC(=O)c2ccc(Cl)cc2)c(C)cc1O,.,.,.,.
O=C(COc1ccccc1)N/N=C/c1sc(=O)n(Cc2cccc(C(=O)O)c2)c1Cl,.,.,.,35.5µM
COc1cccc(NC(=O)CN(C2=NC3CS(=O)(=O)CC3S2)c2cccc(C)c2)c1 (stereo unspecified),.,.,.,.
O=C(Nc1ccc(N2CCCC2)c(Cl)c1)c1cccnc1,.,.,?,50µM
Cc1ccccc1C(=O)NC1CCN(CC(=O)Nc2ccccc2Cl)CC1,.,.,.,.
COc1ccc(C(=O)NC2CCN(CC(=O)Nc3c(C)cccc3C)CC2)cc1OC,.,.,.,100µM
O=C(Nc1ccon1)c1cc(-c2ccccc2)nc2ccccc12,.,.,.,.
O=C1OC(c2ccccc2)=C/C1=C/N1CCOCC1,.,.,.,40µM
CCOc1ccccc1-n1c(SCC(=O)NC)nnc1-c1ccco1,.,.,?,?
Cc1ccc(-c2cc(C(=O)Nc3nccs3)c3ccccc3n2)o1,.,.,.,7.08µM
CCSc1nnc(NC(=O)C2CCCN(S(=O)(=O)c3cnc[nH]3)C2)s1 (stereo unspecified),.,45µM,.,.
COc1ccc(-c2nnc3n2N=C(c2ccc(OC)cc2OC)CS3)cc1,.,/,/,/
Cc1ccc(C)c(C(=O)COC(=O)C(C)N2C(=O)C3C4CCC(C4)C3C2=O)c1 (stereo unspecified),/,.,.,22µM
COC(=O)c1c(N2C(=O)CC(Sc3ccccc3C(=O)O)C2=O)sc(C)c1C (stereo unspecified),.,.,.,4.5µM
CCc1cnc2c(c1SCC(=O)Nc1ccc(C)cc1C)c(=O)n(C)c(=O)n2C,/,/,.,.
SMILES,FBPA Giardia inh,AmpC inh no detg,AmpC inh detg,Sm TGR block
Cc1ccc(/C=C2\SC(=S)N(/N=C/c3cc([N+](=O)[O-])ccc3O)C2=O)o1,.,.,.,8.91µM
O=C(C1=C[C@H](C2CC2)C[C@H](OCCCCO)O1)N1CCN(Cc2ccccc2)CC1,.,.,.,25µM
CC(=O)c1ccc(N2C(=O)C3C(C2=O)C(C(=O)c2ccc(Cl)cc2)N2CCCC32)cc1 (stereo unspecified),.,.,?,13µM
CCCCNC(=S)Nc1cccc(S(=O)(=O)NC2=NCCC2)c1,/,.,.,40µM
CCOc1ccc(CN2CCNC(=O)C2CC(=O)N(C)Cc2nonc2C)cc1 (stereo unspecified),.,.,.,.
Cc1ccc(CN(C)C(=O)c2cccc(S(=O)(=O)N3CCCC3)c2)o1,/,.,/,/
COc1ccccc1CCNC(=O)C1CCC(=O)N(Cc2ccccc2OC)C1 (stereo unspecified),/,.,.,.
NS(=O)(=O)c1ccc(CCNC(=O)CN2CCN(Cc3cccc4ccccc34)CC2)cc1,.,.,?,.
COc1cc(CN2CCN(Cc3ccc(C)cc3)C(CCO)C2)cc(OC)c1O (stereo unspecified),?,.,.,6.31µM
O=C(CSc1ncc2c(n1)-c1ccccc1N(Cc1ccc(Cl)cc1)S2(=O)=O)c1ccc(Cl)cc1,/,/,.,.
O=C(CC1SC2=NCCN2C1=O)Nc1ccc(Br)cc1 (stereo unspecified),.,.,.,.
